Experimental data published in PubChem BioAssay (NCATS).
Inconclusive results are not listed. The source made the active and inactive calls. Unless noted, the call rests on the fitted dose curve; in most records, active means well fitted curve in the direction sought with a large enough effect; inconclusive means small, poorly fitted or top-dose-only effect, or another doubt; inactive means no such curve, though single readings can be large; an effect the other way counts as inactive or inconclusive.

Legend:
[1] = biological target: Lysosomal acid glucosylceramidase (Homo sapiens) (UniProt P04062); test: Glucocerebrosidase-p2 (AID 348; in the data active means potency below about 10 µM; further: potency means the concentration at half of the fitted maximal effect); conditions: purified GBA, blue fluorogenic substrate, 40 min
Sequence of Lysosomal acid glucosylceramidase (Homo sapiens) (P04062 whole entry, looked up): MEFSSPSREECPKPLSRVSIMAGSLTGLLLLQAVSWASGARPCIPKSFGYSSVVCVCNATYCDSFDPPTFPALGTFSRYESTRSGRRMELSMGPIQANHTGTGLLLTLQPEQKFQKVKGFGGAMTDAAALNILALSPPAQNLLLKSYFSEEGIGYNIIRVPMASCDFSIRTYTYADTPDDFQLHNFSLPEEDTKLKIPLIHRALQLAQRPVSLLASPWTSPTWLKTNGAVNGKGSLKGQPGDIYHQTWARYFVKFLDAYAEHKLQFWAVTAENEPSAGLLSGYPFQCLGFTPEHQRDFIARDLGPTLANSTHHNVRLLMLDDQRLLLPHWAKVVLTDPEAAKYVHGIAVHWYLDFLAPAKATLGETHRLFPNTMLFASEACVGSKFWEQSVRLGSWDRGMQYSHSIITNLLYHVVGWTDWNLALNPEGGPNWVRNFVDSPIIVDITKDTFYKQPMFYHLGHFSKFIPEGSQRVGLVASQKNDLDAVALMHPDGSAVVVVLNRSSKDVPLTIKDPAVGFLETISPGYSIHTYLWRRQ
Outline: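 Compounds titrated from 0.6 nM upwards against 0.2 nM enzyme in pH 5.9 citric acid/KH2PO4, taurocholate, tween-20; blue fluorogenic substrate 80 uM, 40 min room temperature, stopped and read Ex 365/Em 440 for AC50.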

[2] = AP1 Signaling Pathway (AID 357; active means well fitted curve in either direction with a large enough effect, not every such curve was filed as active;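 further: ME-180 reporter cells stimulated with EGF at its EC50 level; on the % scale 0 is the no-effect control and ±100 the full control effect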); conditions: ME-180 AP-1-bla reporter, EGF-induced, beta-lactamase ratio, 5 h; at 7.69 µM (top of the series) unless noted
Outline: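 Beta-lactamase reporter under AP-1 response element, ME-180 background. Stimulus: EC50 EGF. Compound exposure 5 h, 37 °C. Detection: CCF4, 2.5 h RT, 460/530 nm. Values: AC50 from titration.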

[3] = NFAT Signaling Pathway (AID 444; active means well fitted curve in either direction with a large enough effect, not every such curve was filed as active;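 further: carbachol stimulus at about its EC50 of 1 µM final; on the % scale 0 is the no-effect control and ±100 the full control effect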); conditions: Jurkat NFAT-bla M1, carbachol, beta-lactamase ratio, 5 h; at 7.69 µM (top of the series) unless noted
Outline: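 Jurkat cells with NFAT-driven β-lactamase reporter and co-expressed M1 receptor, stimulated with carbachol (final 1 uM, ~EC50), compound titration, 5 h at 37 °C. CCF4 loaded 1 h at RT; 460/530 nm ratio gave %activity and AC50.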

[4] = Stat Signaling Pathway (AID 446; active means well fitted curve in either direction with a large enough effect, not every such curve was filed as active;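 further: ME-180 cervical cancer cells given 40 pM IL-6 alongside compound; SIE-controlled beta-lactamase reporter measured as 460/530 nm FRET emission ratio; on the % scale 0 is the no-effect control and ±100 the full control effect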); conditions: ME-180 SIE beta-lactamase reporter, IL-6 stimulated, 5 h; at 7.69 µM (top of the series) unless noted
Outline: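 Reporter line: ME-180 cervical carcinoma, SIE-beta-lactamase. Treatment: compound with 40 pM IL-6, 5 hrs, 37 C, in low-serum OPTI-MEM with 10 mM HEPES pH 7.3. Detection: 460/530 nm fluorescence.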

[5] = biological target: Glucocorticoid receptor (Homo sapiens) (UniProt P04150); test: GR-GFP Redistribution (AID 450;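 active means compounds whose dose series gives a full or clear partial fitted curve of increased nuclear translocation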; further: potency means the concentration at half of the fitted maximal effect); conditions: U2OS GR-GFP nuclear translocation, laser cytometry, 2 h
Sequence of Glucocorticoid receptor (Homo sapiens) (P04150 whole entry, looked up, the tested form may be a part): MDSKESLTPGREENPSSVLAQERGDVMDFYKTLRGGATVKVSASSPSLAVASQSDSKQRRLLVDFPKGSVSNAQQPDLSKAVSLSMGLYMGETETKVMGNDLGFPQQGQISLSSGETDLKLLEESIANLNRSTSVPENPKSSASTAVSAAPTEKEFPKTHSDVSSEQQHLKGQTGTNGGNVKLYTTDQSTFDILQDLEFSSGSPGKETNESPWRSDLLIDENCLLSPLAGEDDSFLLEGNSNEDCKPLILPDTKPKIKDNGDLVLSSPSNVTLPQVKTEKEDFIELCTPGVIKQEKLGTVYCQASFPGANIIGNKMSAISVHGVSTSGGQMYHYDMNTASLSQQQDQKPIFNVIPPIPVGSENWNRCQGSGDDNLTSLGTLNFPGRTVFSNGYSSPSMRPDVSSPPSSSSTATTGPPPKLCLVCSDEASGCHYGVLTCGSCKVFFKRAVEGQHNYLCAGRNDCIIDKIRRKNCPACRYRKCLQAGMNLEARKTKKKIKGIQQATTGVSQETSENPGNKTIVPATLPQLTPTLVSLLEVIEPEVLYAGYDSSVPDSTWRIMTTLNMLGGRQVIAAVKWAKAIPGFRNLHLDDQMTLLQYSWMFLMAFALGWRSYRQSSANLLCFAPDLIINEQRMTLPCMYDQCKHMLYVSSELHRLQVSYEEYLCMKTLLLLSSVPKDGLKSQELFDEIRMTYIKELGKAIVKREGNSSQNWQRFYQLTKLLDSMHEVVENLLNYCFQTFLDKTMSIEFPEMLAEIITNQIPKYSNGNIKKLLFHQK

[6] = biological target: Glucocorticoid receptor (Homo sapiens) (UniProt P04150); test: GR-EFC Redistribution (AID 451; calls by dose curve; further: potency means the concentration at half of the fitted maximal effect); conditions: CHO-K1 GR-EFC translocation, beta-gal luminescence, 2 h
Outline: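 CHO-K1 cells expressing nuclear EA and GR-ED fragments of b-gal; compounds titrated up to 46 uM final, 2 h at 37 C. GR nuclear translocation read as complemented b-gal luminescence after 1 h RT detection.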

[7] = biological target: Mitogen-activated protein kinase 10 (Mus musculus) (UniProt Q61831); test: JNK3 AlphaScreen Assay (AID 530; active means well fitted curve in either direction with a large enough effect, not every such curve was filed as active;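 further: kinase came from lysate of stimulated human HepG2 cells; signal reports phosphorylation of biotinylated GST-cJun 1-79 at Ser73 with 10 µM ATP; on the % scale 0 is the no-effect control and ±100 the full control effect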)
Outline: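 Pre-activated (IL-1β/TNFα) JNK3 in HepG2 lysates phosphorylates biotin-GST-cJun(1-79), 10 uM ATP; anti-phospho-cJun(Ser73) AlphaScreen read at room temperature, pH 7.6 Tris buffer. Compounds pre-incubated 15 min as titrations.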

[8] = qHTS Assay for Identification of Small Molecule Agonists for Hypoxia Response Element Signaling Pathway (AID 914; active means well fitted activation curve with a large enough effect in the signal ratio, with a control signal flat, not every such curve was filed as active; the % refers to the signal ratio; further: potency means the concentration at half of the fitted maximal effect; on activation: % of control where 0% means no effect); conditions: ME-180 (cervical carcinoma) HRE-bla reporter, beta-lactamase ratio, CoCl2, 17 h; activation: stronger effect = higher value
Outline: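 HRE-bla ME-180 cells with beta-lactamase reporter under hypoxia response element, compounds with EC50 CoCl2 for 17 hours at 37 C. CCF4 substrate, 460nm/530nm emission ratio gave %Activity; AC50 from titration series.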

[9] = qHTS Assay for Lipid Storage Modulators (AID 1519; calls by dose curve); conditions: Drosophila S3 cells, BODIPY lipid droplet/cell ratio, laser cytometry, cells loaded with oleic acid; for activity change, negative = inhibition: at 57.5 µM (top of the series)
Outline: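 Cells seeded at 5,000 per well were treated with compounds over a concentration series and loaded with oleic acid (400 uM, as added). Lipid droplet fluorescence (488 nm excitation, 500-530 nm channel) was read by laser-scanning cytometry and normalized to 20 uM Triacsin C.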

[10] = biological target: Dual specificity protein kinase CLK4 (Homo sapiens) (UniProt Q9HAZ1); test: qHTS Assay for Inhibitors of CDC-like Kinase 4 (Kinase-Glo Assay) (AID 1770); further: nearly all actives have a fitted effect of over 65% in size; further: potency means the concentration at half of the fitted maximal effect
Sequence of Dual specificity protein kinase CLK4 (Homo sapiens) (Q9HAZ1 whole entry, looked up): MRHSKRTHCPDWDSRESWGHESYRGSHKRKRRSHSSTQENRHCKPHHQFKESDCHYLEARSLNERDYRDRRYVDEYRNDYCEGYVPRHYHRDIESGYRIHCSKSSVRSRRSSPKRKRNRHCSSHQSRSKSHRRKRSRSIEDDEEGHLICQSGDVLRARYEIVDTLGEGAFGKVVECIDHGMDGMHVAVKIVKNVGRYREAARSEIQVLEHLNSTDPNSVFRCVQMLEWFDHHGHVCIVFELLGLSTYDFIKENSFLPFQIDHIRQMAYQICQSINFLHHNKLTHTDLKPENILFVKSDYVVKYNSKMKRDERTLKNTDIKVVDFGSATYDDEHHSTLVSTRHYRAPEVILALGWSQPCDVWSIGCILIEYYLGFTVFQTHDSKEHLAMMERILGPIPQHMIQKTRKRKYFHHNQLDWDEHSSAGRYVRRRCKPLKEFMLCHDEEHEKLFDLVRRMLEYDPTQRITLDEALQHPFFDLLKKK
Outline: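 Clk4 25 nM, RS peptide 100 uM, ATP 1 uM, pH 7.5 Tris, 10 mM MgCl2, 2.5 mM DTT; 4.5 h RT; ATP depletion read by Kinase-Glo luminescence.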

[11] = biological target: Dual specificity protein kinase CLK4 (Homo sapiens) (UniProt Q9HAZ1); test: qHTS Assay for Inhibitors of CDC-like Kinase 4 (ADP-Glo Assay) (AID 1771); further: nearly all actives have a fitted effect of over 70% in size; further: potency means the concentration at half of the fitted maximal effect
Outline: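 25 nM Clk4 with 100 uM RS repeat peptide and 1 uM ATP (final) in buffer with 2 mM MgCl2, 0.5 mM EGTA, 2.5 mM DTT, 0.01% Triton X-100; 1 h at room temperature; ADP-Glo luminescence for ADP formed.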

[12] = biological target: Dual specificity protein kinase CLK4 (Homo sapiens) (UniProt Q9HAZ1); test: qHTS Assay for Inhibitors of CDC-like Kinase 4 (ADP-FP Assay) (AID 1795); further: nearly all actives have a fitted effect of over 60% in size; further: potency means the concentration at half of the fitted maximal effect
Outline: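 Kinase activity was followed as ADP output, converted from fluorescence polarization with a calibration curve. Reactions ran one hour at low ATP (1 uM) with RS peptide substrate.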

[13] = biological target: Ubiquitin carboxyl-terminal hydrolase 1 (Homo sapiens) (UniProt O94782); test: Inhibitors of USP1/UAF1: Pilot qHTS (AID 504865);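 further: rhodamine fluorescence freed from ubiquitin-rhodamine substrate followed over time; top concentration of the series differs between compounds; on the % scale 0 is the no-effect control and ±100 the full control effect; nearly all actives have a fitted effect of over 35% in size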
Sequence of Ubiquitin carboxyl-terminal hydrolase 1 (Homo sapiens) (O94782 whole entry, looked up): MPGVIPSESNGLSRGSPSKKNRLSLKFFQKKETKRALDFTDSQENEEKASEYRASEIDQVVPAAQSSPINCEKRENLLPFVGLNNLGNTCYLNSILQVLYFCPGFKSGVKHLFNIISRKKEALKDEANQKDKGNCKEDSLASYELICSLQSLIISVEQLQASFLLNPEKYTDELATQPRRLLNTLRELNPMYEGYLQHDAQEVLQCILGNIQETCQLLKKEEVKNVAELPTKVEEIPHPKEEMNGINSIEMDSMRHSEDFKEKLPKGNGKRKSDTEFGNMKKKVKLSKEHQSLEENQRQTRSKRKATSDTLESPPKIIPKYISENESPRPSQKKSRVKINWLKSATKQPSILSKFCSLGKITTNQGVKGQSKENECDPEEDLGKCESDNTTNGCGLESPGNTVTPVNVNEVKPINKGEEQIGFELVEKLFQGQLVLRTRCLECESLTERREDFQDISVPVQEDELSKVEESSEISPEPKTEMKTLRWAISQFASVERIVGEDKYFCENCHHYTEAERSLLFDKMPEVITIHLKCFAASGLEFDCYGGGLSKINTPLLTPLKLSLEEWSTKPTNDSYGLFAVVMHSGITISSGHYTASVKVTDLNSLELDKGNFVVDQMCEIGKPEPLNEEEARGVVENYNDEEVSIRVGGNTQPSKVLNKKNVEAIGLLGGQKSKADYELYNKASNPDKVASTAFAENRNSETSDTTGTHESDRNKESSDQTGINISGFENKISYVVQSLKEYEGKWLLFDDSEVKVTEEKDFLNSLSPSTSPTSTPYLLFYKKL
Outline: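 Enzyme-free wells gave the negative control, while test wells held 1nM USP1/UAF1 preincubated with compound for 15 min at room temperature. Ub-Rho at 150nM final started the reaction, and fluorescence at 480/540 nm was recorded kinetically.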

[14] = biological target: 3',5'-cyclic-AMP phosphodiesterase 4B (Homo sapiens) (UniProt Q07343); test: qHTS Assay for Inhibitors of PDE-IV (AID 607; active means well fitted activation curve with a large enough effect in the main read-out, with a control signal flat, not every such curve was filed as active; further: % of control where 0% means no effect)
Sequence of 3',5'-cyclic-AMP phosphodiesterase 4B (Homo sapiens) (Q07343 whole entry, looked up): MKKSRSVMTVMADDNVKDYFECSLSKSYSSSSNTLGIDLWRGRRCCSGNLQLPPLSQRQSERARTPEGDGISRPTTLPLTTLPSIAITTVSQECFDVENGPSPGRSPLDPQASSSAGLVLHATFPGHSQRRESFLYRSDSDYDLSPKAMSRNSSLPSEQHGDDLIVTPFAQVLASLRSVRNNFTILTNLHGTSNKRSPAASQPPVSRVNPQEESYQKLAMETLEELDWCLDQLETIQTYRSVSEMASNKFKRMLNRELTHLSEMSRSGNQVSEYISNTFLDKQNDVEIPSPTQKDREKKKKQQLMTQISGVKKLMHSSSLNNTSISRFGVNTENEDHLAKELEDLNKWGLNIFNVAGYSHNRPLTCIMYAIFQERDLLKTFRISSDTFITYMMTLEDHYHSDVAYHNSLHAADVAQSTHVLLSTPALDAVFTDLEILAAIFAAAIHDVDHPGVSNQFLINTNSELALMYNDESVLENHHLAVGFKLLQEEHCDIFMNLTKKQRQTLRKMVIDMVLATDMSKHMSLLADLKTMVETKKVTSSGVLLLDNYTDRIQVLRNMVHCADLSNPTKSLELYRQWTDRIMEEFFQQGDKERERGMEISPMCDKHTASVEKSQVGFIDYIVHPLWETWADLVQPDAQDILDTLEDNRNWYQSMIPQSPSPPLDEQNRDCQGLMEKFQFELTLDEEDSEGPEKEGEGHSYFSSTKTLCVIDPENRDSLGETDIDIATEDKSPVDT
Outline: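 Cell-based read-out of cAMP via a modified cyclic nucleotide-gated channel and membrane potential dye (535/590 nm) in HEK293 cells expressing PDE4 endogenously. Compounds tested up to 22.9 uM final; 100 uM RO 20-1724 reference.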

[15] = biological target: Cytochrome P450 1A2 (Homo sapiens) (UniProt P05177); test: p450-cyp1a2 (AID 410; calls by dose curve; further: potency means the concentration at half of the fitted maximal effect)
Sequence of Cytochrome P450 1A2 (Homo sapiens) (P05177 whole entry, looked up): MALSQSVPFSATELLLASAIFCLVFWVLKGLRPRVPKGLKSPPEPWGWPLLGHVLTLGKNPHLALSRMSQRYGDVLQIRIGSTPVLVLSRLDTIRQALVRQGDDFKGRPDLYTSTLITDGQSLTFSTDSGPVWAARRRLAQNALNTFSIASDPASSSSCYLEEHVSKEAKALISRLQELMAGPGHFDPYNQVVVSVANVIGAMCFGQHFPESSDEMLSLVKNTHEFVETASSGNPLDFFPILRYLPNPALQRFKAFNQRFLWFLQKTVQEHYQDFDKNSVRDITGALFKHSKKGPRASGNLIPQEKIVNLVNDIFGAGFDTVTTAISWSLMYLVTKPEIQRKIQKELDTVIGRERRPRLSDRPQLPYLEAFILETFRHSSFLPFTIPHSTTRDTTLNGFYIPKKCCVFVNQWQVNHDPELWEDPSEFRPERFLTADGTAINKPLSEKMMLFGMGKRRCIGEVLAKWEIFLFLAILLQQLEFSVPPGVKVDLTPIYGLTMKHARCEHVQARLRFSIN
Outline: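 20nM CYP1A2 with 100uM Luciferin-ME (at Km) in 100mM KPO4; compound preincubated 10 min, NADPH regeneration added, 60 min at room temperature. Luciferin quantified by luminescence after detection reagent; normalized to 57 uM furafylline.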

[16] = biological target: Cytochrome P450 3A4 (Homo sapiens) (UniProt P08684); test: qHTS Assay for Activators of Cytochrome P450 3A4 (AID 885); further: nearly all actives have a fitted effect of over 65% in size
Sequence of Cytochrome P450 3A4 (Homo sapiens) (P08684 whole entry, looked up): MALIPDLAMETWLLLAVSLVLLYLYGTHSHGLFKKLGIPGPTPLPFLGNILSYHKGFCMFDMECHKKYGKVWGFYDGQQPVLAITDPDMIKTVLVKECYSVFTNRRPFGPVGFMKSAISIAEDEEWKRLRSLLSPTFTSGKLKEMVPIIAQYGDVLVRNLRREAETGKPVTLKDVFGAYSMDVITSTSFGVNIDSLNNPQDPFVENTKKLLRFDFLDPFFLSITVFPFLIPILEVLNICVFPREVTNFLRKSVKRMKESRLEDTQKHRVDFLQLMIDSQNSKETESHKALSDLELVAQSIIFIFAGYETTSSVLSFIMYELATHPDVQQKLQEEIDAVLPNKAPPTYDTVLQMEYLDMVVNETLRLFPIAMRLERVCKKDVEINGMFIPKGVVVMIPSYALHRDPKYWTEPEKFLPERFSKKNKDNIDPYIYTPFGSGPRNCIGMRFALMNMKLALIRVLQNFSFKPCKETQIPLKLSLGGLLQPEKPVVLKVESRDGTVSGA
Outline: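 Signal was normalized against complete inhibition by 57 uM ketoconazole. The reaction used 20nM CYP3A4 with 25uM Luciferin-PPXE, 10-min compound preincubation and a 60-min NADPH-supported step at RT.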

[17] = biological target: Cytochrome P450 3A4 (Homo sapiens) (UniProt P08684); test: qHTS Assay for Inhibitors and Substrates of Cytochrome P450 3A4 (AID 884); further: potency means the concentration at half of the fitted maximal effect; nearly all actives have a fitted effect of over 50% in size
Outline: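 20 nM human CYP3A4 with 25 uM Luciferin-PPXE (at KM) in 200 mM KPO4, preincubated 10 min with compound; NADPH regeneration started a 60 min RT reaction. Luciferin detected by luminescence, normalized to 57 uM ketoconazole as full inhibition.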

[18] = biological target: Cytochrome P450 2C19 (Homo sapiens) (UniProt P33261); test: qHTS Assay for Inhibitors and Substrates of Cytochrome P450 2C19 (AID 899); further: nearly all actives have a fitted effect of over 60% in size; further: potency means the concentration at half of the fitted maximal effect
Sequence of Cytochrome P450 2C19 (Homo sapiens) (P33261 whole entry, looked up): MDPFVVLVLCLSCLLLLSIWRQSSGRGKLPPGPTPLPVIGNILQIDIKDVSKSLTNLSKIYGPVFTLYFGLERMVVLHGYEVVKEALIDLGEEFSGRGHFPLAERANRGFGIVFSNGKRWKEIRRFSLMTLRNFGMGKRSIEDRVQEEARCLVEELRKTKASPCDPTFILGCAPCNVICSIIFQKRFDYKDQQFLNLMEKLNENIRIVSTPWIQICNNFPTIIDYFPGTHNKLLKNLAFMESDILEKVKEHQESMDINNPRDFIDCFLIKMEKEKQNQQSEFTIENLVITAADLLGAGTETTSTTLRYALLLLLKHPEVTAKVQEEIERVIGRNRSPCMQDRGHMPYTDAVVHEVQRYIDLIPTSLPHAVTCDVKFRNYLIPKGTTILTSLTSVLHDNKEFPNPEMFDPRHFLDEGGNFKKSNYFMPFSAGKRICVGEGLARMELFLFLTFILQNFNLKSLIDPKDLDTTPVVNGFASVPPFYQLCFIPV
Outline: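 5 nM human CYP2C19 with 10uM Luciferin-H EGE (at KM) in 50mM KPO4, compound preincubated 10 min at 37C, then NADPH regeneration for 60 min at 37C. Luciferin read by luminescence after detection reagent; normalized to 57uM ketoconazole as full inhibition.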

[19] = measured here: cell count channel max response
[20] = measured here: lipid channel max response

COc1ccccc1-c1ccc2ncnc(NC3CC3)c2c1
-29.7%: max response [9, 20]
-20.8%: max response [9, 19]
inactive: Potency [1] > 11.4 µM | activity change, negative = inhibition [2] -1.03% | activity change, negative = inhibition [3] -1.81% | activity, negative = inhibition [4] -18.1% | Potency [5] > 46 µM | Potency [6] > 46 µM | Potency [7] | activation [8] 27.8% | activity change, negative = inhibition [9] -9.29% | Potency [13]
active: Potency [10] 11.2 µM | Potency [11] 14.1 µM | Potency [12] 12.6 µM

Clc1ccccc1-c1cncnc1NCCN1CCOCC1
20.3%: max response [9, 20]
inactive: Potency [1] > 11.4 µM | activity, negative = inhibition [4] 7.26% | Potency [5] > 46 µM | Potency [6] > 46 µM | Potency [7] | Potency [14] | activity change, negative = inhibition [9] 1.35% | Potency [10] | Potency [11] | Potency [12] | Potency [13]
active: Potency [8] 3.16 µM
18.6%: max response [9, 19]

COc1cccc(-c2nc(NC3CCNCC3)c3ccccc3n2)c1
inactive: Potency [1] > 11.4 µM | activity change, negative = inhibition [2] 14.7% | activity change, negative = inhibition [3] 23.4% | activity, negative = inhibition [4] 5.39% | Potency [6] > 46 µM | Potency [7] | Potency [14] | Potency [16] | activity change, negative = inhibition [9] 4.76% | Potency [13]
4.05%: max response [9, 20]
active: Potency [15] 12.6 µM | Potency [10] 11.2 µM | Potency [11] 11.2 µM | Potency [12] 12.6 µM
12.9%: max response [9, 19]

CN1CCN(c2ncnc3ccc(-c4ccoc4)cc23)CC1
2.82%: max response [9, 20]
active: Potency [10] 0.631 µM | Potency [11] 0.794 µM | Potency [12] 0.447 µM
12.5%: max response [9, 19]
inactive: Potency [1] > 11.4 µM | activity change, negative = inhibition [2] -22.9% | activity change, negative = inhibition [3] -23.1% | activity, negative = inhibition [4] -0.925% | Potency [5] > 46 µM | Potency [6] > 46 µM | Potency [7] | activity change, negative = inhibition [9] 2.55% | Potency [13]

COc1cccc(-c2ccc3ncnc(NCCc4c[nH]c5ccc(OC)cc45)c3c2)c1
active: Potency [15] 3.98 µM | Potency [17] 1.26 µM | Potency [18] 3.16 µM | Potency [10] 5.01 µM | Potency [11] 3.98 µM | Potency [12] 0.631 µM
-27.9%: max response [9, 20]
inactive: Potency [1] > 11.4 µM | activity change, negative = inhibition [3] -6.66% | Potency [5] > 46 µM | Potency [6] > 46 µM | Potency [14] | Potency [16] | activity change, negative = inhibition [9] -3.93% | Potency [13]
-24.6%: max response [9, 19]

CN1CCN(c2ncncc2-c2ccoc2)CC1
active: Potency [17] 7.94 µM
inactive: Potency [1] > 11.4 µM | activity change, negative = inhibition [2] -0.0355% | activity change, negative = inhibition [3] -13% | activity, negative = inhibition [4] -4.34% | Potency [5] > 46 µM | Potency [6] > 46 µM | Potency [7] | Potency [14] | Potency [16] | Potency [18] | activity change, negative = inhibition [9] 5.79% | Potency [10] | Potency [11] | Potency [12] | Potency [13]
30.3%: max response [9, 20]
23.7%: max response [9, 19]

COc1ccccc1-c1nccc(Nc2ccc(F)cc2)n1
9.46%: max response [9, 19]
inactive: Potency [1] > 11.4 µM | activity change, negative = inhibition [2] 6.43% | activity change, negative = inhibition [3] 10.2% | activity, negative = inhibition [4] -4% | Potency [5] > 46 µM | Potency [6] > 46 µM | Potency [7] | activity change, negative = inhibition [9] 4.58% | Potency [10] | Potency [11] | Potency [12]
12.9%: max response [9, 20]

COc1cccc(Nc2ncc3ncc(=O)n(C)c3n2)c1
14.9%: max response [9, 20]
inactive: Potency [1] > 11.4 µM | activity change, negative = inhibition [3] 0.44% | activity, negative = inhibition [4] -17.5% | Potency [5] > 9.22 µM | Potency [6] > 46 µM | Potency [14] | Potency [16] | Potency [18] | activity change, negative = inhibition [9] 4.86% | Potency [13]
active: Potency [15] 1.58 µM | Potency [10] 0.891 µM | Potency [11] 1 µM | Potency [12] 0.708 µM
11.1%: max response [9, 19]

COc1cccc(Cn2c(=O)c(C)nc3cnc(N(C)C)nc32)c1
19.8%: max response [9, 19]
inactive: Potency [1] > 11.4 µM | activity change, negative = inhibition [2] -23% | activity change, negative = inhibition [3] 1.59% | activity, negative = inhibition [4] -11.2% | Potency [5] > 9.22 µM | Potency [6] > 46 µM | Potency [14] | activity change, negative = inhibition [9] -5.5% | Potency [10] | Potency [11] | Potency [12] | Potency [13]
12.4%: max response [9, 20]

Cc1ccccc1-c1ccc2ncnc(N3CCNCC3)c2c1
8.2%: max response [9, 20]
active: Potency [15] 3.16 µM | Potency [10] 20 µM | Potency [11] 31.6 µM
4.98%: max response [9, 19]
inactive: Potency [1] > 11.4 µM | activity change, negative = inhibition [3] -1.24% | activity, negative = inhibition [4] 9.45% | Potency [5] > 46 µM | Potency [6] > 46 µM | Potency [7] | Potency [14] | Potency [16] | activity change, negative = inhibition [9] 6.61%

CN1CCN(c2ncc3ncc(=O)n(-c4ccccc4)c3n2)CC1
inactive: Potency [1] > 11.4 µM | activity change, negative = inhibition [3] -18.4% | activity, negative = inhibition [4] -9.93% | Potency [5] > 9.22 µM | Potency [6] > 46 µM | Potency [7] | Potency [14] | activity change, negative = inhibition [9] 4.96% | Potency [10] | Potency [12] | Potency [13]
21.7%: max response [9, 19]
23.9%: max response [9, 20]
active: Potency [15] 2.51 µM

COc1ccc(-c2nc3cnc(OC)nc3n(-c3ccc(OC)cc3)c2=O)cc1
29.3%: max response [9, 19]
inactive: Potency [1] > 11.4 µM | activity change, negative = inhibition [2] -4.28% | activity change, negative = inhibition [3] 5.9% | activity, negative = inhibition [4] -4.51% | Potency [5] > 9.22 µM | Potency [6] > 46 µM | Potency [7] | Potency [14] | Potency [16] | activity change, negative = inhibition [9] -15.7% | Potency [11] | Potency [12] | Potency [13]
4.55%: max response [9, 20]
active: Potency [15] 0.316 µM
